# PubChem BioAssay (NCATS)
# Records with an inconclusive call do not appear. A call without a number means that no potency is given here. Active and inactive are the calls of the source. Unless noted, the call rests on the fitted dose curve; in most records, active means well fitted curve in the direction sought with a large enough effect; inconclusive means small, poorly fitted or top-dose-only effect, or another doubt; inactive means no such curve, though single readings can be large; an effect the other way counts as inactive or inconclusive.
# Columns and labels:
# [1] = target: Thyrotropin receptor (Homo sapiens) (UniProt P16473); assay: qHTS Assay for Antagonists of the Thyroid Stimulating Hormone Receptor (AID 488980); further: series mostly up to about 58 µM
# Method in brief: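 Readout is cAMP by HTRF competition between cellular cAMP and cAMP-d2 for a cryptate-labelled antibody. Antagonism was assessed in TSHR-transfected HEK293 cells stimulated with 4 nM TSH (EC80, final) in the presence of RO 20-1724.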
# [2] = target: Galactokinase (Homo sapiens) (UniProt P51570); assay: qHTS Validation Assay for Inhibitors of Human Galactokinase (GALK) (AID 493189)
# Method in brief: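 5 nM GALK / 100 uM galactose / 35 uM ATP, 20 mM HEPES pH8.0, 5 mM MgCl2, 60 mM NaCl, 1 mM DTT, 0.01% BSA (final). RT 1 h; Kinase-Glo Plus luminescence.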
# [3] = Validation screen for small molecules that induce DNA re-replication in SW480 colon adenocarcinoma cells (AID 504364)
# Method in brief: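 Hoechst-stained SW480 nuclei, imaged at 405 nm excitation after 48 hr compound exposure, were counted for elevated DNA content as the re-replication signal.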
# [4] = target: Flap endonuclease 1 (Homo sapiens) (UniProt P39748); assay: qHTS Validation Assay for the Inhibitors of Human Flap endonuclease 1 (FEN1) (AID 488816); further: potency means the concentration at half of the fitted maximal effect
# Method in brief: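 Enzyme reagent 10 nM; cpds pinned; 15 min RT preinc.; substrate 50 nM final; reads t=0 and 15 min; no-enzyme buffer wells as neg. control; normalized data, 4-parameter Hill fit.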
# [5] = target: M-phase phosphoprotein 8 (Homo sapiens) (UniProt Q99549); assay: qHTS Validation Assay for Inhibitors for MPP8 Chromodomain Interactions with Methylated Histone Tails (AID 488949); further: nearly all actives have a fitted effect of over 55% in size; further: potency means the concentration at half of the fitted maximal effect
# Method in brief: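 50 nM MPP8 + 50 nM b-H3K9me3 peptide, PBS pH 7.4/0.01% Tween-20, 30 min RT; + cpd 30 min RT; + AlphaScreen donor/Ni-chelate acceptor beads 10 ug/mL final, 30 min dark; luminescence read.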
# [6] = target: Chromobox protein homolog 1 (Homo sapiens) (UniProt P83916); assay: qHTS Validation Assay for Inhibitors of HP1-beta Chromodomain Interactions with Methylated Histone Tails (AID 488953); further: nearly all actives have a fitted effect of over 50% in size; further: potency means the concentration at half of the fitted maximal effect
# Method in brief: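 Compounds pinned into a preassembled complex of HP1-beta and trimethyl-K9 histone H3(1-18) biotin peptide (50 nM each; PBS pH 7.4, 0.01% Tween-20). After 30 min, bead-based AlphaScreen detection followed.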
# [7] = target: Methanococcus maripaludis chaperonin (MmCpn) (UniProt Q6LX38); assay: High-Throughput Screening for Modulators of Cytosolic Chaperonin Activity: MmCpn Primary Screen (AID 488978);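 further: 50 nM MmCpn enzyme hydrolysing 30 µM ATP at 37 °C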
# Method in brief: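 Steps: chaperonin 50 nM final; add compound, 5 min RT; start with ATP, 30 uM final; hold 10 min at 37C; add ADP Transcreener HTRF reagent, 5 min; read ex 320, em 590 and 665 nm.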
# [8] = target: D(1A) dopamine receptor (Homo sapiens) (UniProt P21728); assay: HTS Assay for Allosteric Agonists of the Human D1 Dopamine Receptor: Primary Screen for Agonists (AID 488981)
# Method in brief: (§1)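 Tetracycline-induced HEK293 Trex D1 cells with forced coupling to calcium, loaded with no-wash calcium dye; kinetic fluorescence read 180 s after compound addition for agonism, then a further 180 s after an EC20 dopamine challenge for potentiation.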
# [9] = target: D(1A) dopamine receptor (Homo sapiens) (UniProt P21728); assay: HTS Assay for Allosteric Agonists of the Human D1 Dopamine Receptor: Primary Screen for Potentiators (AID 488982); further: potency means the concentration at half of the fitted maximal effect
# Method in brief: as §1
# [10] = target: D(1A) dopamine receptor (Homo sapiens) (UniProt P21728); assay: HTS Assay for Allosteric Agonists of the Human D1 Dopamine Receptor: Primary Screen for Antagonists (AID 488983);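 further: calcium flux response to an EC80 dopamine challenge measured with no-wash dye; nearly all actives have a fitted effect of over 65% in size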; further: potency means the concentration at half of the fitted maximal effect
# Method in brief: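 In this primary screen, compounds are applied to calcium-dye-loaded HEK293 T-REx cells with force-coupled D1 expression induced overnight at 30 C. An EC80 of dopamine follows the 180 s compound phase, and calcium is monitored for a further 180 s.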
# [11] = Nrf2 qHTS screen for inhibitors: Validation (AID 493153; active means well fitted inhibition curve with a large enough effect in the main read-out, with a control signal flat, not every such curve was filed as active); conditions: Potency: luciferase luminescence; viability change: measured here: cytotoxicity max response
# Method in brief: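 In this counterscreened reporter format, each well gives two signals: CellTiter-Fluor fluorescence for cytotoxicity and ARE-luciferase luminescence for Nrf2 function. A549 ARE_Fluc cells in 5% FBS OPTI-MEM were exposed to compound titrations for 18-24 h.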
# [12] = qHTS for Inhibitors of Cell Surface uPA Generation: Validation Assay (AID 493164);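 further: RAW 264.7 macrophage cells exposed to compound for 18 h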
# Method in brief: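 Compounds are titrated over seven points (2.45 nM–38.3 uM final) onto pre-plated RAW 264.7 cells and incubated for 18 h. Retained intracellular ATP, measured with ATP-Lite, indicates blocked lethal factor entry.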
# [13] = target: ATP-dependent 6-phosphofructokinase (Trypanosoma brucei brucei) (UniProt O15648); assay: qHTS Assay to Find Inhibitors of T. brucei phosphofructokinase: hit validation (AID 492961); further: potency means the concentration at half of the fitted maximal effect
# Method in brief: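 Inhibition of parasite PFK is measured as reduced ADP formation, quantified via luciferase after ATP depletion. Assay used 0.1 mM ATP, 0.5 mM F6P, 1.25 nM enzyme, 45 min incubation.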
# [14] = target: Transient receptor potential cation channel subfamily V member 1 (Homo sapiens) (UniProt Q8NER1); assay: HTS Assay for Compounds that Act as Enhancers of the Vanilloid Receptor 1 (AID 488979)
# Method in brief: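 TRPV1 cells loaded with Fluo-8 calcium dye; compound added and Ca2+ signal (ex 480/em 520 nm) followed 3 min, then capsaicin at EC20 added and read 2 more min to detect enhancement.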
# [15] = target: Thyrotropin-releasing hormone receptor (Homo sapiens) (UniProt P34981); assay: qHTS for Small Molecule Agonists and Allosteric Enhancers of Human TRH Receptor: Validation Screen for Agonists (AID 493127;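 active means calcium activation more than 3 SD above the typical response in the agonist read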;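 further: intracellular calcium rise by fluo-8 fluorescence before TRH EC20 addition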); conditions: TRH receptor agonist cell assay; at 2 µM; stronger effect = higher value
# Method in brief: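 Kinetic fluorescence assay of agonist-induced calcium release: overnight-plated TRHR cells, room-temperature fluo-8 loading, baseline then compound addition with per-second reads.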
# [16] = target: Thioredoxin reductase 1, cytoplasmic (Rattus norvegicus) (UniProt O89049); assay: qHTS Assay for Inhibitors of Mammalian Selenoprotein Thioredoxin Reductase 1 (TrxR1) (AID 488773); conditions: Potency: inhibition; further: nearly all actives have a fitted effect of over 40% in size; further: potency means the concentration at half of the fitted maximal effect
# Method in brief: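 Inhibition is scored from the loss of NADPH fluorescence between first and last reads of an 8-min kinetic run. Selenite (400 uM) was the substrate, added after 15 min compound preincubation at room temperature.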
# [17] = Validation screen for small molecules that induce genotoxicity in human embryonic kidney (HEK293T) cells expressing luciferase-tagged ELG1 (AID 493106)
# Method in brief: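 In this validation screen, increased ELG1-luciferase signal flags compounds causing genetic stress. HEK293T reporter cells are treated 16 hr (37 °C, 5% CO2), developed with ONE-Glo for 30 min at room temperature, and imaged on a CCD-based reader.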
# [18] = target: ATPase family AAA domain-containing protein 5 (Homo sapiens) (UniProt Q96QE3); assay: Validation screen for small molecules that inhibit ELG1-dependent DNA repair in human embryonic kidney (HEK293T) cells expressing luciferase-tagged ELG1 (AID 493107);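 further: cells co-treated with the DNA-damaging agent 5-fluorouridine alongside compound; series mostly up to about 46 µM; inhibitors lower the ELG1-luciferase luminescence signal; nearly all actives have a fitted effect of over 70% in size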
# Method in brief: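 Compounds reducing 5-fluorouridine-driven ELG1-luciferase signal in HEK293T cells were scored; exposure lasted 16 hr at 37 °C with luminescence detected via ONE-Glo.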
# Sequence of ATP-dependent 6-phosphofructokinase (Trypanosoma brucei brucei) (O15648 whole entry, looked up): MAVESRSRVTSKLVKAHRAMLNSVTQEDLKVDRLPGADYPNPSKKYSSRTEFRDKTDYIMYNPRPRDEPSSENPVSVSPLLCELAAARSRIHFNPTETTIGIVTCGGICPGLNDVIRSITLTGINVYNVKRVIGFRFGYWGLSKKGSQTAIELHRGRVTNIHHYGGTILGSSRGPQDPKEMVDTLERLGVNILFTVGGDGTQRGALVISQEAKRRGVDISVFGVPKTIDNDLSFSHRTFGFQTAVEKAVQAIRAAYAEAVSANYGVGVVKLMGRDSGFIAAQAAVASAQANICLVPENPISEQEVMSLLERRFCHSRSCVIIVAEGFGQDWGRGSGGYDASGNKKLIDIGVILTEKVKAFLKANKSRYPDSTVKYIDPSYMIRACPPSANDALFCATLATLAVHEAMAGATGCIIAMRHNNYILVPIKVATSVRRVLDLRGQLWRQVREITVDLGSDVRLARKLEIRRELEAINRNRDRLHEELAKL
# Sequence of Chromobox protein homolog 1 (Homo sapiens) (P83916 whole entry, looked up): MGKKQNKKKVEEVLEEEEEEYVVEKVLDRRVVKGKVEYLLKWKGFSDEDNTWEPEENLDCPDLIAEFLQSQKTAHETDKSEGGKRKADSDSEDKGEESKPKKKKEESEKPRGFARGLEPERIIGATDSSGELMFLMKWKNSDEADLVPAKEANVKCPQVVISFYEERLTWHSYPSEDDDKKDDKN
# Sequence of Transient receptor potential cation channel subfamily V member 1 (Homo sapiens) (Q8NER1 whole entry, looked up): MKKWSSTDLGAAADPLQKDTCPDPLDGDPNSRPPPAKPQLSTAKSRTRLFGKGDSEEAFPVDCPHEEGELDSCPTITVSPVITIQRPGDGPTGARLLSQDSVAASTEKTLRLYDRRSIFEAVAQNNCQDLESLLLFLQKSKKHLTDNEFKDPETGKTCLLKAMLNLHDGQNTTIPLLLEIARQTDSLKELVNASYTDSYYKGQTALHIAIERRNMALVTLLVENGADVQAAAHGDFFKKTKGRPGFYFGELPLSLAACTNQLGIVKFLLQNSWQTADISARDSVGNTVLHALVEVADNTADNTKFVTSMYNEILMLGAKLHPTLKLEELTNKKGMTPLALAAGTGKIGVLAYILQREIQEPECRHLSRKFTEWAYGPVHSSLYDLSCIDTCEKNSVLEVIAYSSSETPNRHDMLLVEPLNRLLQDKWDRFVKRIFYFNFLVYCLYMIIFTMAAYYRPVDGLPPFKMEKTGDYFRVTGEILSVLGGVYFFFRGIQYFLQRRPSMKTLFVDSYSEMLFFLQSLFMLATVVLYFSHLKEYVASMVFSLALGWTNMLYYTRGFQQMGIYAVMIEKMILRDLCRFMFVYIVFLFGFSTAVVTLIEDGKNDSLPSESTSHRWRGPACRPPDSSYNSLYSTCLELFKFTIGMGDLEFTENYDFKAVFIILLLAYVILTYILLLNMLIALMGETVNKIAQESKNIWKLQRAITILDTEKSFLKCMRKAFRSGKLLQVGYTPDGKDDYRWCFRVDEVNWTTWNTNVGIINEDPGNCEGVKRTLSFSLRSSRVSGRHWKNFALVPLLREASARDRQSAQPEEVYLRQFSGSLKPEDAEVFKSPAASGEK
# Sequence of D(1A) dopamine receptor (Homo sapiens) (P21728 whole entry, looked up): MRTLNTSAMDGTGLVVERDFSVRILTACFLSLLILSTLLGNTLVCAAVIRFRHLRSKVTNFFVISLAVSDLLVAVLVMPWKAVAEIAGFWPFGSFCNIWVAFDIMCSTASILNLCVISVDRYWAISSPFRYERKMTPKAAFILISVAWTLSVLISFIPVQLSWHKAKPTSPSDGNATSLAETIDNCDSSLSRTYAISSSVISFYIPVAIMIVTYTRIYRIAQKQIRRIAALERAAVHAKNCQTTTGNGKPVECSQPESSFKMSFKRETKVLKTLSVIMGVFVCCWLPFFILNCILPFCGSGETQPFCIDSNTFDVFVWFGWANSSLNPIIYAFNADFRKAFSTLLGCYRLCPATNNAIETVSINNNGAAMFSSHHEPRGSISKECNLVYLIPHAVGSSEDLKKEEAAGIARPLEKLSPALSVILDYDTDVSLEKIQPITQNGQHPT
# Sequence of M-phase phosphoprotein 8 (Homo sapiens) (Q99549 whole entry, looked up): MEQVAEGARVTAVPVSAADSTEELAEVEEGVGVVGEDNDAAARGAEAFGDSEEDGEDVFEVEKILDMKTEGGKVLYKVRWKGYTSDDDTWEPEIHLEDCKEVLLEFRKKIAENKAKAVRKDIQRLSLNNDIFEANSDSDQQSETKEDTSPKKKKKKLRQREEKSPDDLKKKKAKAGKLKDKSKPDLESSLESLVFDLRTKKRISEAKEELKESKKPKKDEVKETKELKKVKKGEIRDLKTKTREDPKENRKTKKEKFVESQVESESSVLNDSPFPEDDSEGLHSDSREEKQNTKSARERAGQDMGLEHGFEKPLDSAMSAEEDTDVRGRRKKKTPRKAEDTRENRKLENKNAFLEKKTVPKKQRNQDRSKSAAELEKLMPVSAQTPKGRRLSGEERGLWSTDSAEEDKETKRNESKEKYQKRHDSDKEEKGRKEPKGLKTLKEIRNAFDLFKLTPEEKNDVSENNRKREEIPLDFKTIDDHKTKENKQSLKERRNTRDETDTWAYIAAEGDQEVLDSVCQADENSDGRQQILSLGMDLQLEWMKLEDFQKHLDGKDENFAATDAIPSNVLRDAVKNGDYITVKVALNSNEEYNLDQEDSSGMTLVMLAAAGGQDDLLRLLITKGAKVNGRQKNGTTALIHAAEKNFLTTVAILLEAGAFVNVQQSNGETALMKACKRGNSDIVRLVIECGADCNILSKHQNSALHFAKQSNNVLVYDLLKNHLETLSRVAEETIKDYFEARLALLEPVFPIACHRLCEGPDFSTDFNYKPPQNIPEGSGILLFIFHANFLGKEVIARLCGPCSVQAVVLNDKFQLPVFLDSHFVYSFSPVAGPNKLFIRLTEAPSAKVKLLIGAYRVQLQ
# Sequence of Flap endonuclease 1 (Homo sapiens) (P39748 whole entry, looked up): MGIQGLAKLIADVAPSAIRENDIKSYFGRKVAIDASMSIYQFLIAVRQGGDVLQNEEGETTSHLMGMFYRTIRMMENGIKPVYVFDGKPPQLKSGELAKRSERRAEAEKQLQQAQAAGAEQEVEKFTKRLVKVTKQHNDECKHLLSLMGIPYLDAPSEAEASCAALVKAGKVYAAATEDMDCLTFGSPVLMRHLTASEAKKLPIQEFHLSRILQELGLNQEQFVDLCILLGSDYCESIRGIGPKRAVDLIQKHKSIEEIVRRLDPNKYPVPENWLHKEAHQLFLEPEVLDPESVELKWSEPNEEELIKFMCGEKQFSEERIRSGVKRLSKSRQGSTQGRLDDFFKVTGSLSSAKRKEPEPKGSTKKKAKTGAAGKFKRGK
# Sequence of Galactokinase (Homo sapiens) (P51570 whole entry, looked up): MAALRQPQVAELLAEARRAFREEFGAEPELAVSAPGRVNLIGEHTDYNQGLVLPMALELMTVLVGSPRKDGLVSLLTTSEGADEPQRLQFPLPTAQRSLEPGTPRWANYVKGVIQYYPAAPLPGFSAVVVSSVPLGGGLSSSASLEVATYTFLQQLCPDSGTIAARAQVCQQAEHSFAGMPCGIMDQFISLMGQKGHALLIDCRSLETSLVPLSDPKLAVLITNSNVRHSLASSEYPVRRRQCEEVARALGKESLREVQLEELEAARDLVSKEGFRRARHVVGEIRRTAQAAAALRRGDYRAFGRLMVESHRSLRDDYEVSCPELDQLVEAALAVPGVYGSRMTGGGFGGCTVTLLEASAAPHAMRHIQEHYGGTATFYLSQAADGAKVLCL
# Sequence of Methanococcus maripaludis chaperonin (MmCpn) (Q6LX38 1-543): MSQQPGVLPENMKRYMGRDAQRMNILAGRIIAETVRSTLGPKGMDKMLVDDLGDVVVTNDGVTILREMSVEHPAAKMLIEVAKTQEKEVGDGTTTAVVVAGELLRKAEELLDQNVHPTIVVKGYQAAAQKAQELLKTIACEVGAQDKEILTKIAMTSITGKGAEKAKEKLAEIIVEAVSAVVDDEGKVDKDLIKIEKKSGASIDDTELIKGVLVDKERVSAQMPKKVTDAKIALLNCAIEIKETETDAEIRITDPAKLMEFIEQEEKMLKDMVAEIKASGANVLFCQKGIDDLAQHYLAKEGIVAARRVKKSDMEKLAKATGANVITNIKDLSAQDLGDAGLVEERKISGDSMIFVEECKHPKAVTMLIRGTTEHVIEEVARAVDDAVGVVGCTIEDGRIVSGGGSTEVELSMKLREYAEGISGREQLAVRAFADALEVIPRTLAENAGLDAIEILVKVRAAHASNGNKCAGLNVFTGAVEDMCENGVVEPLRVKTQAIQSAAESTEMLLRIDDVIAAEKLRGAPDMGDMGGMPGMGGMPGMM
# Sequence of Thyrotropin receptor (Homo sapiens) (P16473 whole entry, looked up): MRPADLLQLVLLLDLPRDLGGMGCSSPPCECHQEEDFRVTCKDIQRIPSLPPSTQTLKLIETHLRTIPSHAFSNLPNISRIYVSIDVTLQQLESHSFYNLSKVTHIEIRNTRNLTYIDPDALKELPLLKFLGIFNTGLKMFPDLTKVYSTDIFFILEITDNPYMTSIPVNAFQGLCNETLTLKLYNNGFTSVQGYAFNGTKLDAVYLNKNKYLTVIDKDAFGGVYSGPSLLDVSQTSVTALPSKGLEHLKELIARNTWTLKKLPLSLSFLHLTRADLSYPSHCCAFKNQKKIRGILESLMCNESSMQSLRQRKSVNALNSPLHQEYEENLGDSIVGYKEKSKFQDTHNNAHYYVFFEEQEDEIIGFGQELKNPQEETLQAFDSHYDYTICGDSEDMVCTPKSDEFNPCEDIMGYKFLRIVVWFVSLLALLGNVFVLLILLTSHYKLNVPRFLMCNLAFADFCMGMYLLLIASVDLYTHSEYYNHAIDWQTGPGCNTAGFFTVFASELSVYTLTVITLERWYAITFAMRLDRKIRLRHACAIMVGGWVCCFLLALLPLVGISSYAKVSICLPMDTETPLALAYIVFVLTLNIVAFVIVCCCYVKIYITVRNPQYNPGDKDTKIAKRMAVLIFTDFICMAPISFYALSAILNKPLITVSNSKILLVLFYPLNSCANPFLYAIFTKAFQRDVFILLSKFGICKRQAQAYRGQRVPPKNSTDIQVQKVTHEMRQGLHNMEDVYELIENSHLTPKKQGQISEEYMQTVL
compound,measurement,setting,value
CN1C2CCC1CC(OC(c1ccccc1)c1ccc(Cl)cc1)C2 (stereo unspecified),outcome,[1],inactive
same,outcome,[2],inactive
same,Potency,[3],inactive
N#C/C(=C/c1ccc(O)c(O)c1)C(N)=S,Potency,[4],2.99 µM (active)
same,Potency,[5],13.4 µM (active)
same,Potency,[6],12.6 µM (active)
same,outcome,[7],inactive
same,Potency,[8],inactive
same,Potency,[9],0.517 µM (active)
same,Potency,[10],inactive
same,Potency,[11],inactive
same,viability change,[11],0.144%
same,outcome,[12],inactive
Oc1cccc[c]1[Hg][Cl],Potency,[13],5.62 µM (active)
CC[N+](C)(CC)CCOC(=O)C(O)(c1ccccc1)c1ccccc1,Potency,[13],inactive
CCCN1CCCC2Cc3[nH]ncc3CC21 (stereo unspecified),Potency,[5],inactive
same,outcome,[14],inactive
same,outcome,[1],inactive
same,activation,[15],-0.5% (inactive)
same,Potency,[3],inactive
CCCN1CCc2cccc3c2[C@H]1Cc1ccc(O)c(O)c1-3,Potency,[16],23.8 µM (active)
same,Potency,[6],70.8 µM (active)
same,outcome,[7],inactive
same,Potency,[17],inactive
same,Potency,[11],inactive
same,viability change,[11],0.172%
same,outcome,[12],inactive
CN1CCCC(=C(c2cccs2)c2cccs2)C1,Potency,[13],inactive
CN1CC[C@@]2(C)c3cc(O)ccc3N(C)C12 (stereo partly specified),Potency,[6],0.0095 µM (active)
same,outcome,[7],inactive
same,outcome,[14],inactive
same,outcome,[1],inactive
same,Potency,[8],inactive
same,Potency,[10],inactive
same,Potency,[17],inactive
same,Potency,[18],inactive
same,activation,[15],-0.188% (inactive)
same,outcome,[12],inactive
same,outcome,[2],inactive
same,Potency,[3],inactive
CC(C)[C@@]1(NC(=O)[C@@H]2C[C@@H]3c4cccc5[nH]cc(c45)C[C@H]3N(C)C2)O[C@@]2(O)[C@@H]3CCCN3C(=O)[C@H](Cc3ccccc3)N2C1=O,outcome,[7],inactive
same,Potency,[8],inactive
same,Potency,[9],inactive
same,Potency,[10],5.62 µM (active)
same,Potency,[17],inactive
same,Potency,[11],inactive
same,viability change,[11],10.7%
same,outcome,[12],inactive
CC(C)CC(NP(=O)(O)O[C@@H]1O[C@@H](C)[C@H](O)[C@@H](O)[C@H]1O)C(=O)NC(Cc1c[nH]c2ccccc12)C(=O)O (stereo partly specified),Potency,[4],inactive
same,Potency,[5],inactive
same,outcome,[14],inactive
same,outcome,[1],inactive
same,activation,[15],1.38% (inactive)
same,outcome,[2],inactive
same,Potency,[3],inactive
NCC(O)c1cc(O)c(O)cc1F (stereo unspecified),Potency,[4],2.67 µM (active)
same,Potency,[5],18.9 µM (active)
same,outcome,[7],inactive
same,outcome,[14],inactive
same,outcome,[1],inactive
same,Potency,[9],inactive
same,Potency,[10],2.51 µM (active)
same,Potency,[17],inactive
same,Potency,[18],inactive
same,activation,[15],1.38% (inactive)
same,outcome,[12],inactive
same,outcome,[2],inactive
same,Potency,[3],inactive
O=C(O)C(Cl)(Cl)Cl,Potency,[13],inactive
CCCN1CCC[C@@H](c2cccc(O)c2)C1,Potency,[16],inactive
same,Potency,[6],inactive
same,outcome,[7],inactive
same,Potency,[8],inactive
same,Potency,[10],11.2 µM (active)
same,Potency,[17],inactive
same,Potency,[11],inactive
same,viability change,[11],-15.6%
same,outcome,[12],inactive
CNC(=O)OCC[N+](C)(C)C,Potency,[5],inactive
same,outcome,[14],inactive
same,outcome,[1],inactive
same,Potency,[13],inactive
same,activation,[15],-0.438% (inactive)
same,Potency,[3],inactive
CC1OC1P(=O)(O)O (stereo unspecified),Potency,[5],inactive
same,outcome,[14],inactive
same,outcome,[1],inactive
same,activation,[15],-2.75% (inactive)
same,Potency,[3],inactive
N#CC(C#N)=Cc1cc(O)c(O)c(O)c1,Potency,[5],39.8 µM (active)
same,outcome,[14],inactive
same,outcome,[1],inactive
same,Potency,[13],inactive
same,activation,[15],0.188% (inactive)
Cn1sc(Cl)cc1=O,Potency,[13],inactive
CCOP(=O)(OCC)O/C(=C/Cl)c1ccc(Cl)cc1Cl,Potency,[13],inactive
